Test results reported in PubChem BioAssay AID463173 (ICCB-Longwood Screening Facility, Harvard Medical School, 2010).
Out of some 52,000 compounds screened, about 4,300 (8.3%) were called active. Cut-off read from the data, not from the text of the source: active = survival mostly below about 52% (no sharp cut-off); inactive = mostly above about 56%. Shown is part of a subset that was picked to be rich in actives.

These molecules were tested on DeltatarO mutant (assay: growth inhibition of S. aureus wild type versus tarO mutant, primary screen, teichoic acid synthesis inhibitors, RN4220, OD600 (AID 463173)). Details: OD600, 18 h, active compounds read low, screened at 18.75 µg/mL (by protocol).

Structure (SMILES)	survival
O=S(=O)(c1ccc(-c2cnc(C3CC3)o2)cc1)N1CCN(c2cccc(Cl)c2)CC1	75% (inactive)
CCOc1ccc(-c2noc(CSc3nnc(Cc4ccccc4)n3-c3cccc(C)c3)n2)cc1	66% (inactive)
COc1ccc(CC(=O)NC2CCN(CC(=O)c3ccc(F)cc3)CC2)cc1OC	108% (inactive)
CCC(C(=O)Nc1ccc(C(=O)OC)cc1)n1nc(-c2ccc(C)cc2)c2c(c1=O)CCCC2 (configuration not stated)	102% (inactive)
CCc1ccc(CNC(=O)COc2cc(=O)n(CC)c3ccccc23)cc1	55% (inactive)
Cc1ccc(Cl)cc1N1CCN(C(=O)CCCn2c(=O)[nH]c3ccc(Br)cc3c2=O)CC1	29% (active)
Clc1ccccc1Cc1cn2cc(-c3ccccc3)nc2s1	63% (inactive)
COc1ccc(OC)c(NS(=O)(=O)c2ccc3c(c2)C(C)(C)C(=O)N3C)c1	48% (active)
O=S(=O)(Nc1ccc(O)c(Sc2nc3ccccc3s2)c1)c1cc(Cl)ccc1Cl	-8% (active)
Cc1nc(Nc2ccc(Cl)cc2)cc(-c2ccccc2)n1	-4% (active)
Cc1ccc(-n2c(=O)c3ccc(C(=O)NCc4ccco4)cc3n(Cc3ccccc3Cl)c2=O)cc1	99% (inactive)
CCC(Sc1nc2nccnc2c(=O)n1Cc1ccc(F)cc1)C(=O)NC1CCCCC1 (configuration not stated)	42% (active)
CCc1ccc(-n2c(=O)c3c4c(sc3n(CC(=O)c3ccc(Cl)cc3)c2=O)CCC4)cc1	142% (inactive)
COc1ccc(/C=C/c2nc(C#N)c(NCCc3ccc(OC)c(OC)c3)o2)cc1OC	95% (inactive)
CCCCN(CC)CCNC(=O)Cn1cnc2sc(C)c(S(=O)(=O)N3CCC(C)CC3)c2c1=O	69% (inactive)
COc1ccc(-c2cc(C(F)(F)F)nc(SCC(=O)N(C)Cc3ccccc3)n2)cc1	44% (inactive)
Cc1cc2n(n1)CCCN2C(=O)Nc1cccc(C)c1C	73% (inactive)
COc1ccc(Cn2c(CO)cnc2SCc2ccc(F)cc2)cc1	17% (active)
COc1ccc(-c2nc(C)c(CCNC(=O)c3c(F)cccc3F)s2)cc1	84% (inactive)
Cc1ccc(CN(Cc2ccco2)C(=O)c2ccccc2Cl)o1	74% (inactive)
COc1ccc(-c2noc(-c3ccc(N4CCCCC4)c([N+](=O)[O-])c3)n2)cc1	37% (active)
Cc1cc(Nc2ccccc2O)nc(C)n1	67% (inactive)
O=C(c1ccc(Br)cc1)N1CCN(CCc2ccncc2)CC1	78% (inactive)

Structure (SMILES)	survival
Cc1ccc(CSc2nc3ccc(NC(=O)COc4ccccc4)cc3s2)cc1	87% (inactive)
CC1CCCCC1NC(=O)CSc1nccc(=O)[nH]1 (configuration not stated)	69% (inactive)
CCN(CC)c1nc(-c2ccccc2Cl)c2cc(Br)ccc2n1	55% (inactive)
CCCNC(=O)C(C)n1nc(C)c2c(C)n(-c3ccccc3)nc2c1=O (configuration not stated)	102% (inactive)
Cc1ccc(-c2nc(S(=O)(=O)c3ccc(C)cc3)c(SCC(=O)NC3CCCCC3)o2)cc1	51% (inactive)
CCCc1nc2nc(C)c(NS(=O)(=O)c3ccc(C)c(C)c3)c(=O)n2[nH]1	129% (inactive)
O=C1CC(c2ccccc2)Cc2[nH]c(=O)c(-c3nc(-c4ccc(F)cc4)cs3)cc21 (configuration not stated)	154% (inactive)
CC(C)C(=O)Nc1nc2c(s1)CC(C(C)(C)C)CC2 (configuration not stated)	92% (inactive)
COc1ccccc1Nc1nc(C)nc(N)c1S(=O)(=O)c1ccccc1	84% (inactive)
CCCCCNC(=O)C1CCC(Cn2c(=O)c3sccc3n(CC)c2=O)CC1 (configuration not stated)	49% (inactive)
CCCSc1ncc(Cl)c(C(=O)Nc2ccc(CC)cc2)n1	42% (active)
Cc1ccc(Nc2c3c(nc4nc(-c5cccs5)nn24)CCCC3)cc1F	20% (active)
CC(=O)c1cc(-c2ccc(F)cc2)n(CC(=O)NCc2ccc(C)cc2)c1C	99% (inactive)
COc1ccccc1N1CCN(S(=O)(=O)c2ccc(F)c(C(=O)Nc3ccc(C)c(F)c3)c2)CC1	93% (inactive)
Cc1cc(C)c2oc(-c3ccc(C)c(NC(=O)/C=C/c4ccco4)c3)nc2c1	45% (active)
CCn1cc(C(=O)N2CCN(c3cc(Cl)ccc3C)CC2)c2cc(OC)c(OC)cc2c1=O	64% (inactive)
CCCCC(=O)Nc1cccc(-c2nc3ccccc3s2)c1	41% (active)
COc1cccc(CNC(=O)CN(c2ccc(C)cc2)S(=O)(=O)N(C)C)c1OC	94% (inactive)
CCc1ccc2oc(C(=O)Nc3ccccc3OC)cc(=O)c2c1	49% (inactive)
O=c1c2oc3ccccc3c2n(Cc2cccc(C(F)(F)F)c2)c(=O)n1Cc1ccc2c(c1)OCO2	108% (inactive)
Cc1cc(C)nc(N2CCCC(C)C2)n1 (configuration not stated)	87% (inactive)
CCC(=O)N1CCc2cc(Br)cc(S(=O)(=O)N3CCC(C(=O)Nc4ccccc4F)CC3)c21	43% (active)
CCCOc1ccc(C(=O)N2CCC(c3nc4ccccc4s3)CC2)cc1	36% (active)

Structure (SMILES)	survival
Cc1ccc(OCCSc2nc3ccccc3n2CCC(=O)O)cc1C	47% (active)
Cc1cccc(NC(=O)CN2C(=O)c3ccccc3Sc3ncccc32)c1C	90% (inactive)
O=C(Nc1cc2c(cc1C(=O)c1ccccc1)OCCO2)c1ccc(Br)cc1	82% (inactive)
Cc1ccc[n+](CC(=O)c2cccs2)c1	106% (inactive)
COc1ccc(C(=O)Nc2ccc3nc4c(c(Nc5ccccc5OC)c3c2)CCCC4)c(OC)c1	48% (active)
CCOc1ccc(C(=O)Nc2ccc3oc(-c4ccc5ccccc5c4)nc3c2)cc1	74% (inactive)
CCc1ccccc1NC(=O)C1CCC(CNS(=O)(=O)c2ccc3c(c2)CC(C)N3C(C)=O)CC1 (configuration not stated)	91% (inactive)
O=C(NC1CCCC1)c1ccc2c(=O)n(Cc3ccccc3)c(SCc3cccc([N+](=O)[O-])c3)nc2c1	106% (inactive)
COC(=O)c1sccc1S(=O)(=O)N(CC(=O)NCc1ccc(C)cc1)c1ccc(C)c(C)c1	68% (inactive)
Cc1ccc(Cn2c(CNC(=O)Cc3cccc([N+](=O)[O-])c3)nc3cccnc32)cc1	70% (inactive)
O=C(CSc1nc2ccsc2c(=O)n1-c1ccc(Br)cc1)NCc1ccccc1	73% (inactive)
COc1ccc(CNC(=O)CCc2c(C)nn(-c3ccc(N4CCCC4)nn3)c2C)c(OC)c1	75% (inactive)
O=C(Nc1ccc(N2CCN(CCOc3ccc(Cl)cc3)CC2)c(C(=O)O)c1)c1ccc(F)cc1	20% (active)
CN(C)N=Nc1ccc(S(N)(=O)=O)cc1	92% (inactive)
CC(C)NC(=O)C1CC(=O)N(c2ccc(Oc3ccccc3)cc2)C1 (configuration not stated)	87% (inactive)
Cc1ccc(C)c(Cn2c(=O)n(CCCC(=O)NCc3ccc4c(c3)OCO4)c(=O)c3sccc32)c1	74% (inactive)
COc1ccc(CCNC(=O)c2ccc3c(c2)CCN3S(=O)(=O)c2ccc(C)cc2)cc1OC	50% (inactive)
CCc1ccc(CNC(=O)c2cc(-c3ccc(Br)s3)nc3ccccc23)cc1	60% (active)
N#Cc1c(/N=C/c2cccnc2)sc2c1CCC2	100% (inactive)
O=C(Cn1nc(-c2ccc(Cl)cc2)c2ccccc2c1=O)NCCN1CCOCC1	97% (inactive)
O=C(N/N=C/c1ccc(-c2ccc(Cl)c(C(=O)O)c2)o1)c1ccncc1	68% (inactive)
Cc1ccc(NC(=O)CSc2nc(C)c(Cc3ccccc3)c(=O)[nH]2)cc1C	84% (inactive)
CCOc1ccccc1N1CC(c2nc3ccccc3n2CCOc2ccc(OC)cc2)CC1=O (configuration not stated)	62% (inactive)

Structure (SMILES)	survival
CCCCOc1ccc(C(=O)Nc2ccc3oc(-c4cccnc4)nc3c2)cc1	69% (inactive)
Cc1cccc(-n2c(=O)c3c(c4cc(C)ccc4n3C)n(CC(=O)Nc3ccc(C)cc3C)c2=O)c1	69% (inactive)
O=C(Nc1ccc(OC(F)(F)F)cc1)C(Cc1ccccc1)NS(=O)(=O)c1cccc2nsnc12 (configuration not stated)	49% (active)
Cc1ccc(N2C(=O)CS(=O)(=O)C23C(=O)N(Cc2ccccc2F)c2ccccc23)cc1Cl (configuration not stated)	60% (inactive)
COc1ccc(-c2nnc(SCC(=O)Nc3c(C)cccc3C)nc2-c2ccc(OC)cc2)cc1	92% (inactive)
Cc1ccc2onc(CC(=O)Nc3cccc(C(F)(F)F)c3)c2c1	54% (inactive)
Cc1ccc2sc(N(Cc3cccnc3)C(=O)CCS(=O)(=O)c3ccccc3)nc2c1C	6% (active)
O=C1C2(Cc3ccccc3)CN3CN(C2)CC1(Cc1ccccc1)C3	75% (inactive)
Cc1nc(-c2ccccc2)cc(=O)[nH]1	109% (inactive)
Cc1ccc(C(=O)N2CCCCC2)cc1NC(=O)c1nsc2ccccc12	-4% (active)
Cc1ccc2nc(Nc3ccc(C)c(F)c3)c3nncn3c2c1	38% (active)
COc1ccccc1CNC(=O)CSc1nc(-c2ccc(OC)c(OC)c2)cc(C(F)(F)F)n1	55% (inactive)
CC(C)CC(=O)Nc1nnc(S(=O)(=O)N2c3ccccc3CC2C)s1 (configuration not stated)	75% (inactive)
Oc1ccc(-c2nnc(SCc3ccc(Cl)cc3)o2)cc1	89% (inactive)
CC(CC1C(C#N)=C(N)SC(N)=C1C#N)c1ccccc1 (configuration not stated)	51% (inactive)
CCC(=O)Nc1nnc(S(=O)(=O)N2CCCCCC2)s1	89% (inactive)
Cc1ccc(C)c(NC(=O)CN2C(=O)C3(SCC(=O)N3c3ccc(C)c(C)c3)c3ccccc32)c1 (configuration not stated)	80% (inactive)
COCCNC(=O)CCn1c(=O)[nH]c2cc(OC)c(OC)cc2c1=O	90% (inactive)
Cc1cccc(NC(=O)c2c(C)oc3ncn(CC(C)C)c(=O)c23)n1	72% (inactive)
Cc1cc(=O)n2c(C(=O)Nc3ccc(F)c(Cl)c3)c(C(=O)Nc3cccc(C)c3C)sc2n1	65% (inactive)
CCOc1ccc(NC(=O)CSC2=Nc3ccccc3C3=NC(CCC(=O)NCc4cccs4)C(=O)N23)cc1 (configuration not stated)	70% (inactive)
CN(Cc1ccccc1)S(=O)(=O)c1ccc(F)c(C(=O)Nc2cc(Cl)cc(Cl)c2)c1	87% (inactive)
CCN(CC)C(=O)c1sc2c(c1C)c(=O)n(-c1ccc(C)c(C)c1)c(=O)n2Cc1cc(=O)n2c(C)cccc2n1	49% (inactive)
